The values that follow come from PubChem BioAssay (NCATS).

Experiment [1] concerns HaCat. Briefly: Cytotoxic Profiling of Annotated Libraries Using Quantitative High-Throughput Screening (AID 1296008). Further: nearly all actives have a fitted effect of over 60% in size. Further: potency means the concentration at half of the fitted maximal effect. Particulars: Five cell lines viability, CellTiter-Glo ATP luminescence, 48-72 h; max response: hits give low values. The essentials:
(§1)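 Compounds were pin-transferred onto cells and incubated 48 or 72 hr at 37 degree Celsius, 95% humidity. CellTiter-Glo was added, plates sat 10 min at room temperature, then ATP-coupled luminescence was imaged as the viability read-out.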
On the technique in general: In ATP-based viability assays light output follows the ATP content of the culture.

The subject of experiment [2] is KB-3-1. Described as above. Conditions: Five cell lines viability, CellTiter-Glo ATP luminescence, 48-72 h; max response: hits give low values. The procedure, abridged: as §1
Experiment [3] has as its system NIH3T3. Described as above. Conditions: Five cell lines viability, CellTiter-Glo ATP luminescence, 48-72 h; max response: hits give low values. The essentials: as §1
Experiment [4] has as its system HACAT. Briefly: qHTS assay to identify novel small-molecules to repurpose for Merkel cell carcinoma treatment (AID 1296009). Further: nearly all actives have a fitted effect of over 60% in size. Further: potency means the concentration at half of the fitted maximal effect. Particulars: MCC and control cell lines, CellTiter-Glo viability, 72 h; series mostly up to 44.8 µM. The essentials: (§2)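 Cells exposed to NPC (8-point) and MIPE (11-point) compound dilutions for 72 hr at 37 degree celsius; viability read by CellTiter-Glo luminescence, normalized to no-cell and DMSO in-plate controls.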
A general note: In qHTS, concentration-response curves come from the screen itself.

Experiment [5] relates to HEK293T. The description is as above. Particulars: MCC and control cell lines, CellTiter-Glo viability, 72 h; at 44.8 µM (top of the series) unless noted. The procedure, abridged:
as §2

In experiment [6] the test system is MCC-13. The description is as above. Particulars: MCC and control cell lines, CellTiter-Glo viability, 72 h; series mostly up to 46 µM. The procedure, abridged: as §2
In experiment [7] the test system is MCC-26. The experiment is described as above. Particulars: MCC and control cell lines, CellTiter-Glo viability, 72 h; series mostly up to 46 µM. The essentials:
as §2

Experiment [8] relates to MKL-1. Described as above. Particulars: MCC and control cell lines, CellTiter-Glo viability, 72 h; series mostly up to 46 µM. The essentials:
as §2

Experiment [9] deals with MKL-2. The experiment is described as above. Conditions: MCC and control cell lines, CellTiter-Glo viability, 72 h; series mostly up to 46 µM. The procedure, abridged:
as §2

Experiment [10] concerns UISO. Described as above. Particulars: MCC and control cell lines, CellTiter-Glo viability, 72 h; series mostly up to 46 µM. The essentials: as §2
In experiment [11] the test system is WaGa. The description is as above. Conditions: MCC and control cell lines, CellTiter-Glo viability, 72 h; series mostly up to 46 µM. The procedure, abridged:
as §2

The subject of experiment [12] is C33A. Briefly: Primary qHTS to identify gynecologic anti-cancer compounds using libraries of approved drugs and bioactive compounds (AID 1345084). Further: nearly all actives have a fitted effect of over 55% in size. Particulars: Gynecologic cancer cell panel viability, ATPlite luminescence, 48 h; series mostly up to 57.5 µM. The procedure, abridged: (§3)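 Cytotoxicity screen measuring ATP content by luciferase luminescence. Each compound is applied at five concentrations for 48 h at 37 C with 5% CO2.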

Experiment [13] concerns CAOV3. The experiment is described as above. Particulars: Gynecologic cancer cell panel viability, ATPlite luminescence, 48 h; series mostly up to 57.5 µM. The procedure, abridged:
as §3

Experiment [14] deals with CASKI. Described as above. Particulars: Gynecologic cancer cell panel viability, ATPlite luminescence, 48 h; series mostly up to 57.5 µM. The procedure, abridged:
as §3

Experiment [15] has as its system Es-2. The experiment is described as above. Particulars: Gynecologic cancer cell panel viability, ATPlite luminescence, 48 h; series mostly up to 57.5 µM. The procedure, abridged: as §3
Experiment [16] deals with HeLa. Described as above. Conditions: Gynecologic cancer cell panel viability, ATPlite luminescence, 48 h; series mostly up to 57.5 µM. The essentials: as §3
Experiment [17] deals with Hek293T. The description is as above. Conditions: Gynecologic cancer cell panel viability, ATPlite luminescence, 48 h, control line for the selectivity index; series mostly up to 57.5 µM. The essentials:
as §3

Experiment [18] relates to JEG-3. Described as above. Particulars: Gynecologic cancer cell panel viability, ATPlite luminescence, 48 h; series mostly up to 57.5 µM. The essentials:
as §3

For experiment [19], the system named is OV90. The description is as above. Particulars: Gynecologic cancer cell panel viability, ATPlite luminescence, 48 h; series mostly up to 57.5 µM. The essentials: as §3
The test system of experiment [20] is NIH3T3. Kind of experiment: qHTS assay to identify novel small-molecules to repurpose for Merkel cell carcinoma treatment (AID 1296009). Further: nearly all actives have a fitted effect of over 60% in size. Further: potency means the concentration at half of the fitted maximal effect. Conditions: MCC and control cell lines, CellTiter-Glo viability, 72 h; at 44.8 µM (top of the series) unless noted. The procedure, abridged: as §2

Several values for one entry are separate records, joined by “and”; a condition that tells them apart may be missing. Equal values may be shown once. Records with an inconclusive call do not appear. A structure can be active in one record and inactive in another. Activity calls are given as the source filed them. The call rests on the fitted dose curve; in most records, active means well fitted curve in the direction sought with a large enough effect; inconclusive means small, poorly fitted or top-dose-only effect, or another doubt; inactive means no such curve, though single readings can be large; an effect the other way counts as inactive or inconclusive.
On the % scale 0 is the no-effect control and ±100 the full control effect.

With `Cc1c(Cn2c(C)nc3c(C(=O)O)cc(N4CCOCC4)cc32)cccc1C(F)(F)F`, the result in experiment [1], in experiment [2] and in experiment [5] was inactive. The max response in [2] is 6.95% (inactive); in [3] it was 3.21% (inactive) and -3.58% (inactive). Moreover, the Potency result in [4], in experiment [6], in experiment [7], in experiment [8], in experiment [9] and in experiment [10] was “inactive” throughout. For the same compound, the Potency result in [11], in [12], in experiment [13], in experiment [14], in [15] and in experiment [16] was “inactive” throughout. Also, the Potency entry in experiment [17], in experiment [18] and in [19] was “inactive” each time.

On to `CNC(=O)CN1CCC(Oc2cc3c(Nc4cccc(Cl)c4F)ncnc3cc2OC)CC1`, for which the Potency was 580 nM (active) in experiment [1]; 26.4 µM (active) and 16.4 µM (active) in [3]; 3320 nM (active) in experiment [6]; 2640 nM (active) in experiment [7]; 118 nM (active) in experiment [10]. Besides, the max response was -148% (inactive) in [1]; 4.62% (inactive) and 3.88% (inactive) in experiment [2]. Besides, the Potency result in [9], in experiment [15], in [16], in experiment [17], in experiment [18] and in experiment [19] was “inactive” in each case.

With `Cc1cn2cc(C(=O)N(C)CCO)cc(N[C@@H]3CCOc4cccc(C)c43)c2n1`, the call in [1], in experiment [2], in experiment [3] and in [20] was inactive. Also, the max response in [2] is -1.9% (inactive). Besides, the Potency entry in [4], in experiment [6], in [8], in [9], in [11] and in experiment [12] was “inactive” each time. Also, the Potency entry in experiment [14], in experiment [15], in [16], in experiment [17], in experiment [18] and in experiment [19] was “inactive” each time.

For the compound `Cn1c(CNc2ccc(C(=N)N)cc2)nc2cc(C(=O)N(CCC(=O)O)c3ccccn3)ccc21`, the max response was -0.657% (inactive) and -2.49% (inactive) in experiment [1]; -2.52% (inactive) in experiment [2]. In addition, the result in experiment [2] and in experiment [3] was inactive. For the same compound, the Potency entry in experiment [6], in experiment [7], in experiment [8], in experiment [9], in [10] and in experiment [11] was “inactive” each time. Further, the Potency result in experiment [12], in experiment [13], in experiment [14], in [15], in [16] and in [17] was “inactive” throughout. Also, the Potency result in experiment [18] and in [19] was “inactive” in each case. Besides, the outcome in experiment [20] was “inactive [at 17.4 µM]”.

For `O=C(c1cncc(Br)c1)N1CCC(N2CCCC2)CC1`, the max response in experiment [1] is 2.29% (inactive) and 3.12% (inactive); in experiment [2], 1.64% (inactive); in experiment [3], 4.3% (inactive) and 2.16% (inactive). The result in [2] was inactive. Moreover, the Potency entry in experiment [6], in [7], in [8], in experiment [9], in experiment [10] and in experiment [11] was “inactive” in each case. The Potency result in [12], in [14], in experiment [15], in experiment [16], in experiment [17] and in [18] was “inactive” throughout. Moreover, the Potency result in [19] is “inactive”.

`Cc1c(C)n(Cc2ccc(-c3ccccc3C(=O)O)cc2)c2ccc(C(=O)N[C@@H](C)c3ccc([N+](=O)[O-])cc3)cc12`: the max response in experiment [1] was -4.97% (inactive); in [2], 0.427% (inactive) and 0.798% (inactive); in experiment [3], -3.87% (inactive) and -3.64% (inactive). In addition, the call in [1] and in experiment [5] was inactive. In addition, the Potency entry in experiment [4], in [6], in experiment [7], in [12], in experiment [14] and in experiment [15] was “inactive” in each case. For the same compound, the Potency result in [16], in [17], in [18] and in experiment [19] was “inactive” each time. Moreover, the Potency is 372 nM (active) in [8], 332 nM (active) in experiment [9] and 469 nM (active) in experiment [11].

As for `O=c1c2ccccc2nc2n1CCc1c-2[nH]c2ccccc12`, the max response in experiment [1] is -7.58% (inactive); in [2], 4.3% (inactive) and 8.09% (inactive); in experiment [3] it was 0.849% (inactive) and 0.542% (inactive). The call in experiment [1] was inactive. In addition, the Potency entry in experiment [4], in experiment [6], in experiment [7], in experiment [8], in experiment [9] and in experiment [11] was “inactive” throughout. Further, the Potency entry in experiment [12], in experiment [14], in experiment [15], in experiment [16], in [17] and in experiment [18] was “inactive” in each case. The Potency entry in experiment [19] is “inactive”.

Consider `Cc1ccc(NC(=O)C2(c3ccc4c(c3)OC(F)(F)O4)CC2)nc1-c1cccc(C(=O)O)c1`, for which the Potency was 418 nM (active) in experiment [1]; 52.6 nM (active) in [2]; 93.5 nM (active) in [3]; 1180 nM (active) in experiment [6]; 833 nM (active) in [7]; 26.4 nM (active) in experiment [9]. For the same compound, the max response in [1] was -0.152% (inactive). Moreover, the outcome in experiment [2], in experiment [3], in [5] and in experiment [20] was inactive. Moreover, the Potency entry in experiment [12], in experiment [14], in experiment [15], in experiment [16], in experiment [17] and in [18] was “inactive” each time. In experiment [19], the Potency entry was “inactive”.

On to `COc1cc(-c2nn(C3CCC(N4CCN(C(C)=O)CC4)CC3)c3ncnc(N)c23)ccc1NC(=O)c1cc2ccccc2n1C` (stereo not drawn), for which the Potency in [1] was 3660 nM (active); in experiment [2], 20600 nM (active); in [8] it was 3720 nM (active); in [10] it was 18700 nM (active). In addition, the max response is -22.8% (inactive) in [1]; -0.49% (inactive) in experiment [2]; -32.1% (inactive) and -29.8% (inactive) in [3]. In addition, the Potency entry in experiment [9], in experiment [12], in experiment [15], in [16], in experiment [17] and in experiment [18] was “inactive” each time. In [19], the Potency result was “inactive”.

For the compound `CN(C)c1nc(Cc2ccc(NC(=O)c3ccc4ccccc4c3)cc2)nc(Cl)c1CC(=O)O`, the max response is 3.96% (inactive) in experiment [1]; 2.84% (inactive) and 3.57% (inactive) in experiment [3]. Moreover, the call in [1], in [2] and in [5] was inactive. The Potency result in [4], in [6], in experiment [7], in experiment [8], in experiment [9] and in experiment [10] was “inactive” throughout. Further, the Potency result in [11], in experiment [12], in experiment [13], in experiment [14], in experiment [15] and in experiment [16] was “inactive” each time. The Potency result in experiment [17], in experiment [18] and in experiment [19] was “inactive” each time.
